Results taken from PubChem BioAssay.
Values without a mark were called inactive. For some assays here: Measured potencies and affinities stand elsewhere. Activity calls are given as the source filed them. Unless noted, no rule for the calls is given here.

What was measured:
[1] = antimalarial activity against Dd2 strain (AID 2302;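 active = growth inhibition above 50% at the single 2 µM test dose, taken to imply half-maximal potency below 2 µM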;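 also: 0% = DMSO untreated growth and 100% = chloroquine plus artemisinin killed control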); details: P. falciparum Dd2 in RBCs, LDH growth readout, 72 h; at 2 µM; stronger effect = higher value
[2] = HepG2 cytotoxicity, primary screen, cytotoxicity control for P. falciparum antimalarial project, cell-based, ATP luminescence (AID 2303;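 active = inhibition above 50%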;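 also: 0% = DMSO wells and 100% = digitonin-killed cells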); details: HepG2 viability, 24-48 h, at 10 µM, stronger effect = higher value
[3] = target: L-lactate dehydrogenase (Plasmodium falciparum (isolate CDC / Honduras)) (UniProt Q27743); experiment: PfLDH activity inhibition – cell lysate, 3D7 strain, counter-screen for P. falciparum growth inhibition project (AID 2304);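 also: 0% = vehicle and 100% = reference inhibitor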; details: P. falciparum 3D7 crude extract, LDH APAD/NBT absorbance; at 2 µM; stronger effect = higher value
[4] = inhibition of 3D7 malaria parasite growth – strain 3D7 (AID 2306);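 also: 0% = DMSO wells and 100% = chloroquine plus artemisinin control wells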; details: P. falciparum 3D7 erythrocytic growth, LDH absorbance, 72 h; at 2 µM; stronger effect = higher value
[5] = target: Calcium-dependent protein kinase 1 (Plasmodium falciparum (isolate 3D7)) (UniProt P62344); experiment: PfCDPK1 kinase inhibitors, biochemical, TCAMS library (AID 1159585; cut-off not given, nearly all actives have IC50 up to about 0.98 µM;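 also: inhibitors leave more ATP so luminescence rises with inhibition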); details: recombinant PfCDPK1, Kinase-Glo ATP depletion luminescence
[6] = target: Plasmodium falciparum protein kinase 6 (PK6, PF3D7_1337100) (UniProt Q8IDW1); experiment: PfPK6 kinase inhibitors, biochemical, TCAMS library (AID 1159586); details: recombinant PfPK6, Kinase-Glo ATP depletion luminescence
[7] = target: Protein kinase 7 (PK7), Plasmodium falciparum 3D7 (PF3D7_0213400) (UniProt Q7YTF7); experiment: inhibition of Plasmodium PK7 catalytic activity – biochemical, TCAMS antimalarial set, Kinase-Glo luminescence (AID 1159587); details: recombinant PfPK7, Kinase-Glo ATP depletion luminescence
[8] = target: Calcium-dependent protein kinase 4 (Plasmodium falciparum (isolate 3D7)) (UniProt Q8IBS5); experiment: PfCDPK4 kinase inhibitors, biochemical, TCAMS library (AID 1159588; cut-off not given, nearly all actives have IC50 up to about 0.91 µM); details: recombinant PfCDPK4, Kinase-Glo ATP depletion luminescence
Chain of Calcium-dependent protein kinase 4 (Plasmodium falciparum (isolate 3D7)) (Q8IBS5 whole entry, looked up): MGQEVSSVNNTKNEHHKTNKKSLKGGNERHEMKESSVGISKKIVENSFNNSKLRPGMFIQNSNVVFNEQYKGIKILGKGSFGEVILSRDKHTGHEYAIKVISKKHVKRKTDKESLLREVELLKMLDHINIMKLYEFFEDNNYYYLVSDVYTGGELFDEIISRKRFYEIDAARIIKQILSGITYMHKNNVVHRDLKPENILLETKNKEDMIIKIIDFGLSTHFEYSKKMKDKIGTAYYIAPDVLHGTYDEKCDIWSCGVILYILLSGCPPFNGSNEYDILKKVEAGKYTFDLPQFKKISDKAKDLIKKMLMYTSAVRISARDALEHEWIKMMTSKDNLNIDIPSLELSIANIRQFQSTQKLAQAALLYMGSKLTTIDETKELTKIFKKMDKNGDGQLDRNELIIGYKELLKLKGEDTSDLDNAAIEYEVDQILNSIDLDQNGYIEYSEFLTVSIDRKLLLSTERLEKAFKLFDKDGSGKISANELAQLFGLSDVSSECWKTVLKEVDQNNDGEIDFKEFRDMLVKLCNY

Chain of Protein kinase 7 (PK7), Plasmodium falciparum 3D7 (PF3D7_0213400) (Q7YTF7 1-343): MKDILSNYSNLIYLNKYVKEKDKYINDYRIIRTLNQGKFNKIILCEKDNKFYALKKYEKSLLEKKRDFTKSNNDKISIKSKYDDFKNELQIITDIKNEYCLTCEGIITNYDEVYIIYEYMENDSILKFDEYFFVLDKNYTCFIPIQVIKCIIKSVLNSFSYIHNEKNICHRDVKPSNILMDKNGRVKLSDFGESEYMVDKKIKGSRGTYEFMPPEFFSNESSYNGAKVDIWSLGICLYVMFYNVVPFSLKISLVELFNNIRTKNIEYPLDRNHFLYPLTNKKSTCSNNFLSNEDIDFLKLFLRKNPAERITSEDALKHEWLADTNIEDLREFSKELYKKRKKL
Chain of L-lactate dehydrogenase (Plasmodium falciparum (isolate CDC / Honduras)) (Q27743 whole entry, looked up): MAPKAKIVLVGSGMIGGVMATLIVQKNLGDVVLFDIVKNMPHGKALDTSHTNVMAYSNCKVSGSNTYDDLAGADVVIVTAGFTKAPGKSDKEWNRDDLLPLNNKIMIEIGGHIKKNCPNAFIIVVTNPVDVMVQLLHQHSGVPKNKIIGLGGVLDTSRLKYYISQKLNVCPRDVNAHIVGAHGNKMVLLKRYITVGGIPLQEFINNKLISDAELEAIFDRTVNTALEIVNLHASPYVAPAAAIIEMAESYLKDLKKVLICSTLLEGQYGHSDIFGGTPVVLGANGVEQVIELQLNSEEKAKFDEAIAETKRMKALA
Chain of Calcium-dependent protein kinase 1 (Plasmodium falciparum (isolate 3D7)) (P62344 whole entry, looked up): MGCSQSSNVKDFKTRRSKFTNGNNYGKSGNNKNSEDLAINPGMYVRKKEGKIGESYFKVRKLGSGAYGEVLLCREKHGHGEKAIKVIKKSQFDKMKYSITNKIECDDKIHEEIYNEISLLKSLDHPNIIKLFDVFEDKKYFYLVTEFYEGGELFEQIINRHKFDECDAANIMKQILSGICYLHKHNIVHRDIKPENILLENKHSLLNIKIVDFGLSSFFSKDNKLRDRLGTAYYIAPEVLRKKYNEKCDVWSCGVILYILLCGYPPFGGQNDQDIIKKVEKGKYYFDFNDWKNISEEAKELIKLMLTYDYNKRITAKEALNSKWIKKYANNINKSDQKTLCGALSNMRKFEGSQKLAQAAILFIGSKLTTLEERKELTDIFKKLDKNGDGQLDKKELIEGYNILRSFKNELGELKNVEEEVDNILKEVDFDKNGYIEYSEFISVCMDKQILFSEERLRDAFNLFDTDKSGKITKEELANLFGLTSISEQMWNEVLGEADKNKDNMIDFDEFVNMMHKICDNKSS
Chain of Plasmodium falciparum protein kinase 6 (PK6, PF3D7_1337100) (Q8IDW1 1-305): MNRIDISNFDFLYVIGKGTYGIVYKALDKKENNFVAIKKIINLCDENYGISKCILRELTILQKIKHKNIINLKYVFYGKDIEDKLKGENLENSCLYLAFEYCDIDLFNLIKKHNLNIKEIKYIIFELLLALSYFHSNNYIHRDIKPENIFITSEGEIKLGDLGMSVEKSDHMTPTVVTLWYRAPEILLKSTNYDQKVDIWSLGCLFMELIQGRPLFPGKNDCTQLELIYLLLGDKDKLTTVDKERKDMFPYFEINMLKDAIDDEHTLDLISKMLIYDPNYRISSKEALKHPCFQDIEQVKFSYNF

SMILES | growth inhibition [1] | inhibition [2] | inhibition [3] [%] | growth inhibition [4] | outcome [5] | outcome [6] | outcome [7] | outcome [8]
Cc1ccc(NC(=O)c2ccc(CN3CCCN(Cc4cccc(Cl)c4)CC3)cc2)cc1C | 18% | 41% | 2 | 84% (active) | inactive | inactive | inactive | inactive
OC1CCCN(Cc2ccc(-c3cccc(-c4nc5ccccc5[nH]4)c3)cc2)C1 (stereo not given) | -3% | 14% | 2 | 86% (active) | inactive | inactive | inactive | inactive
CCOc1ccc(-c2nonc2NC(=O)c2ccccc2OC)cc1OCC | 99% (active) | 24% | -3 | 100% (active) | inactive | inactive | inactive | inactive
CCOc1ccc2nc(C)cc(NN=Cc3ccccc3)c2c1 | 8% | 5% | -3 | 96% (active) | inactive | inactive | inactive | inactive
COc1ccc(CNC2Cc3ccccc3C2)cc1-c1ccc(S(=O)(=O)NCCN2CCCC2)s1 | 100% (active) | 89% (active) | 4 | 101% (active) | inactive | inactive | inactive | inactive
O=C(NCCCCN1CCC(c2ccc([N+](=O)[O-])cc2)CC1)c1ccc(NC(=O)c2ccc(Cl)cc2)cc1 | 55% (active) | 15% | 2 | 100% (active) | inactive | inactive | inactive | inactive
COc1ccc(S(=O)(=O)Nc2cc(Br)cc3c2OCCC3)cc1N1CCN(C(=O)C(Cl)(Cl)Cl)CC1 | 51% (active) | 4% | -2 | 90% (active) | inactive | inactive | inactive | inactive
COc1cc(C(=O)NC2CCN(Cc3ccccc3)CC2)ccc1-c1nc2cc(Cl)c(Cl)cc2[nH]1 | 100% (active) | 14% | 4 | 103% (active) | inactive | inactive | inactive | inactive
CC(C)[C@H]1C(=O)N(S(C)(=O)=O)[C@H]2CCN(C(=O)c3ccc(CN4CCCCC4)c([N+](=O)[O-])c3)[C@H]12 | 100% (active) | 10% | 3 | 100% (active) | inactive | inactive | inactive | inactive
CCCCN1CCCN(Cc2cccc(NC(=O)c3ccc(-c4ccccc4)cc3)c2)CC1 | 8% | 19% | 5 | 92% (active) | inactive | inactive | inactive | inactive
O=C(/C=C/c1ccc(Cl)c(Cl)c1)NCCCCCN1CCC(NC(=O)Nc2ccc(Cl)cc2F)CC1 | 40% | 100% (active) | -8 | 101% (active) | inactive | inactive | inactive | inactive
Cc1[nH]cnc1CSCCNC(=NCCCCCCCCN=C(NC#N)NCCSCc1nc[nH]c1C)NC#N | 48% | 1% | 0 | 81% (active) | inactive | inactive | inactive | inactive
CN(C)C(=NCCCCCCN=C(/N=C(/N)Nc1ccc(Cl)cc1)N(C)C)/N=C(/N)Nc1ccc(Cl)cc1 | 98% (active) | 11% | 4 | 97% (active) | inactive | inactive | inactive | inactive
O=C(CCC1CCCC1)N(Cc1ccc(-c2ccc(CNCCc3ccccn3)cc2)cc1)CC1CCCCN1 (stereo not given) | 69% (active) | 32% | 0 | 95% (active) | inactive | inactive | inactive | inactive
CC(C)(C(=O)Nc1ccc(C2CCC(NCC3CC3)CC2)c(Cl)c1)c1cccc(OC(F)F)c1 (stereo not given) | 23% | 34% | -4 | 99% (active) | inactive | inactive | inactive | inactive
CN(C)CCNCc1ccc(-c2ccc(-c3nc4ccccc4[nH]3)s2)cc1 | 100% (active) | -2% | 1 | 101% (active) | inactive | inactive | inactive | inactive
COc1cccc(Nc2nc(C)cc(NCc3ccc(-c4c(C)noc4C)cc3)n2)c1 | 42% | 33% | -1 | 98% (active) | inactive | inactive | inactive | inactive
O=C(/C=C/c1cccc(Cl)c1)N1CCC(C(O)CN2CCC3(CC2)CN(C(=O)/C=C/c2cccc(Cl)c2)c2ccccc23)CC1 (stereo not given) | 38% | 34% | 0 | 91% (active) | inactive | inactive | inactive | inactive
CC1(C)N=C(N)NC(Nc2ccc(F)c(F)c2)=N1 | 1% | 59% (active) | -10 | 91% (active) | inactive | inactive | inactive | inactive
COc1ccc2c(NN=Cc3ccccc3F)cc(C)nc2c1 | 12% | 4% | 2 | 90% (active) | inactive | inactive | inactive | inactive

SMILES | growth inhibition [1] | inhibition [2] | inhibition [3] [%] | growth inhibition [4] | outcome [5] | outcome [6] | outcome [7] | outcome [8]
O=C(NCc1cccc2ccccc12)C1CCCN(C(=O)c2ccc(O)c(-c3ccc(Cl)c(Cl)c3)c2)C1 (stereo not given) | 23% | 1% | -5 | 92% (active) | inactive | inactive | inactive | inactive
O=C(Nc1cccc(-c2ccc(-c3nc4ccc(F)cc4[nH]3)cc2)c1)c1ccoc1 | 6% | 39% | -7 | 85% (active) | inactive | inactive | inactive | inactive
Cc1[nH]c(C)c(-c2ccc(-c3cc(C(F)(F)F)cc(C(F)(F)F)c3)nc2)c(=O)c1Br | 96% (active) | 18% | 0 | 98% (active) | inactive | inactive | inactive | inactive
NC(=O)c1cccc(Nc2nccc(Nc3ccc(Oc4cccc5ccccc45)cc3)n2)c1 | 22% | -10% | 3 | 94% (active) | inactive | inactive | inactive | inactive
COc1ccc(CNCc2ccccc2)cc1-c1ccc(S(=O)(=O)NCCN2CCCC2)s1 | 62% (active) | 32% | 0 | 101% (active) | inactive | inactive | inactive | inactive
COc1ccc2nccc([C@@H](O)CN3CCC(NCc4ccc5c(c4)sc(=O)n5C)CC3)c2c1 | 72% (active) | 10% | -6 | 100% (active) | inactive | inactive | inactive | inactive
CCCCN(CCCC)CCNC(=O)c1cc(OC(F)(F)F)ccc1O | 90% (active) | 8% | -8 | 93% (active) | inactive | inactive | inactive | inactive
CCc1cn2c3c(cc(C(=O)N[C@@H](Cc4cc(F)cc(F)c4)[C@H](O)CNC4CCOCC4)cc13)N(C)S(=O)(=O)CC2 | 98% (active) | 1% | -7 | 98% (active) | inactive | inactive | inactive | inactive
Clc1ccc2c(NCCc3ccccn3)ccnc2c1 | 72% (active) | 13% | -1 | 92% (active) | inactive | inactive | inactive | inactive
COC(=O)c1cccc(NC(=O)NC2CCN(c3ccnc(NCc4ccc(F)cc4)n3)CC2)c1 | 39% | 29% | 5 | 93% (active) | inactive | inactive | inactive | inactive
Cc1nc(N)nc(N)c1OCCCOc1cccc(Cl)c1Cl | 95% (active) | 59% (active) | -2 | 93% (active) | inactive | inactive | inactive | inactive
CCCc1ccc(NC(=O)c2ccc(CN3CCCN(CC4CCCCC4)CC3)cc2)cc1 | 41% | 49% | -7 | 95% (active) | inactive | inactive | inactive | inactive
CCCOc1ccc(C(=O)Nc2nonc2-c2ccc(OC)c(OC)c2)cc1 | 97% (active) | -9% | 5 | 99% (active) | inactive | inactive | inactive | inactive
COc1cccc(NC(=O)c2cc(C(=O)Nc3cccc(OC)c3)cc([N+](=O)[O-])c2)c1 | 61% (active) | 1% | -3 | 99% (active) | inactive | inactive | inactive | inactive
Cc1nc(-c2nc(NCc3ccncc3)ncc2-c2ccsc2)sc1C | 83% (active) | 8% | 2 | 91% (active) | inactive | inactive | inactive | inactive
COc1ccc(-c2c(C(F)(F)F)nn(C)c2NC(=O)Nc2ccc(F)cc2F)cc1 | 99% (active) | 8% | -4 | 101% (active) | inactive | inactive | inactive | inactive
CCCC(C)Nc1nc(C)cc(N[C@@H](CC(C)C)C(=O)NCc2cccc(F)c2)n1 (stereo not given in full) | 63% (active) | 1% | 0 | 96% (active) | inactive | inactive | inactive | inactive
Cc1cccc2[nH]c(-c3ccc(-c4cccc(CNCc5cccc(N)c5)c4)s3)nc12 | 85% (active) | 15% | -4 | 102% (active) | inactive | inactive | inactive | inactive
CN1CCN(c2ccc(Nc3c(C(N)=O)cnc4cc(-c5ccoc5)ccc34)cc2)CC1 | 99% (active) | 14% | -3 | 101% (active) | inactive | inactive | inactive | inactive
N#Cc1c(N)n(CCc2ccc(F)cc2)c2nc3ccccc3nc12 | 36% | 8% | -1 | 92% (active) | inactive | inactive | inactive | inactive
